# ± gives the standard deviation of the averaged measurements.
# How the values were obtained:
# Assay in all cases: promoter activity interaction Z-score (Lux/OD deviation from empty-vector control); higher = stronger promoter induction by the compound
# [1] = test system: E. coli BW25113 acrABp lux reporter
# Outline: (§1)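 Wild-type E. coli BW25113 and three single-gene deletion strains, each carrying a low-copy luxCDABE promoter reporter, were grown at 37°C in 40 µl LB Lennox per well of a 384-well plate. Every compound was applied at four 1:2 dilutions in biological duplicates, and OD600 and luminescence were read every 30 min for 12 h. Integration covered 0–8 h for wild type and 1–9 h for deletion strains, and wells under 10% of the median growth value were removed. Scores are Z-transformed residuals of growth-normalised luminescence fitted against a control.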
# [2] = test system: E. coli BW25113 marRABp lux reporter
# Outline: as §1
# [3] = test system: E. coli BW25113 micFp lux reporter
# Outline: as §1
# [4] = test system: E. coli BW25113 ompFp lux reporter
# Outline: as §1
# [5] = test system: E. coli BW25113 robp lux reporter
# Outline: as §1
# [6] = test system: E. coli BW25113 soxSp lux reporter
# Outline: as §1
# [7] = test system: E. coli BW25113 tolCp lux reporter
# Outline: as §1
# [8] = 19.1 µg/ml, genetic background: wild type
# [9] = 19.1 µg/ml, genetic background: ΔmarA
# [10] = 19.1 µg/ml, genetic background: Δrob
# [11] = 19.1 µg/ml, genetic background: ΔsoxS
# [12] = 38.3 µg/ml, genetic background: wild type
# [13] = 38.3 µg/ml, genetic background: ΔmarA
# [14] = 38.3 µg/ml, genetic background: Δrob
# [15] = 38.3 µg/ml, genetic background: ΔsoxS
# [16] = 76.6 µg/ml, genetic background: wild type
# [17] = 76.6 µg/ml, genetic background: ΔmarA
# [18] = 76.6 µg/ml, genetic background: Δrob
# [19] = 76.6 µg/ml, genetic background: ΔsoxS
# [20] = 153.1 µg/ml, genetic background: wild type
# [21] = 153.1 µg/ml, genetic background: ΔmarA
# [22] = 153.1 µg/ml, genetic background: Δrob
# [23] = 153.1 µg/ml, genetic background: ΔsoxS
structure (smiles),measurement,setting,value
Nc1ccc(C(=O)O)c(O)c1 [4-Aminosalicylic acid],promoter activity interaction Z-score,[1]; [8],-0.149 ± 0.057
same,promoter activity interaction Z-score,[1]; [9],-0.463 ± 0.94
same,promoter activity interaction Z-score,[1]; [10],-0.0648 ± 0.1
same,promoter activity interaction Z-score,[1]; [11],0.0906 ± 0.23
same,promoter activity interaction Z-score,[1]; [12],-0.194 ± 0.071
same,promoter activity interaction Z-score,[1]; [13],-0.226 ± 0.02
same,promoter activity interaction Z-score,[1]; [14],0.179 ± 0.24
same,promoter activity interaction Z-score,[1]; [15],0.221 ± 0.28
same,promoter activity interaction Z-score,[1]; [16],-0.276 ± 0.035
same,promoter activity interaction Z-score,[1]; [17],-0.0192 ± 0.31
same,promoter activity interaction Z-score,[1]; [18],-0.218 ± 0.18
same,promoter activity interaction Z-score,[1]; [19],-0.00319 ± 0.25
same,promoter activity interaction Z-score,[1]; [20],-0.212 ± 0.19
same,promoter activity interaction Z-score,[1]; [21],0.164 ± 0.025
same,promoter activity interaction Z-score,[1]; [22],0.0189 ± 0.39
same,promoter activity interaction Z-score,[1]; [23],0.952 ± 1.3
same,promoter activity interaction Z-score,[2]; [8],0.109 ± 0.4
same,promoter activity interaction Z-score,[2]; [9],0.307 ± 0.0067
same,promoter activity interaction Z-score,[2]; [10],0.19 ± 0.12
same,promoter activity interaction Z-score,[2]; [11],0.147 ± 0.18
same,promoter activity interaction Z-score,[2]; [12],0.0516 ± 0.015
same,promoter activity interaction Z-score,[2]; [13],0.172 ± 0.09
same,promoter activity interaction Z-score,[2]; [14],0.493 ± 0.39
same,promoter activity interaction Z-score,[2]; [15],0.161 ± 0.086
same,promoter activity interaction Z-score,[2]; [16],-0.0573 ± 0.025
same,promoter activity interaction Z-score,[2]; [17],-0.242 ± 0.12
same,promoter activity interaction Z-score,[2]; [18],0.384 ± 0.31
same,promoter activity interaction Z-score,[2]; [19],-0.0494 ± 0.21
same,promoter activity interaction Z-score,[2]; [20],0.642 ± 0.055
same,promoter activity interaction Z-score,[2]; [21],0.698 ± 0.021
same,promoter activity interaction Z-score,[2]; [22],0.956 ± 0.3
same,promoter activity interaction Z-score,[2]; [23],0.968 ± 0.13
same,promoter activity interaction Z-score,[3]; [8],0.127 ± 0.069
same,promoter activity interaction Z-score,[3]; [9],0.157 ± 0.12
same,promoter activity interaction Z-score,[3]; [10],0.223 ± 0.068
same,promoter activity interaction Z-score,[3]; [11],0.335 ± 0.24
same,promoter activity interaction Z-score,[3]; [12],0.103 ± 0.31
same,promoter activity interaction Z-score,[3]; [13],0.0571 ± 0.12
same,promoter activity interaction Z-score,[3]; [14],0.346 ± 0.16
same,promoter activity interaction Z-score,[3]; [15],0.348 ± 0.31
same,promoter activity interaction Z-score,[3]; [16],0.399 ± 0.11
same,promoter activity interaction Z-score,[3]; [17],0.312 ± 0.014
same,promoter activity interaction Z-score,[3]; [18],0.842 ± 0.12
same,promoter activity interaction Z-score,[3]; [19],0.567 ± 0.32
same,promoter activity interaction Z-score,[3]; [20],0.955 ± 0.34
same,promoter activity interaction Z-score,[3]; [21],0.278 ± 0.066
same,promoter activity interaction Z-score,[3]; [22],1.89 ± 0.16
same,promoter activity interaction Z-score,[3]; [23],2.24 ± 0.04
same,promoter activity interaction Z-score,[4]; [8],-0.191 ± 0.28
same,promoter activity interaction Z-score,[4]; [9],-0.0337 ± 0.042
same,promoter activity interaction Z-score,[4]; [10],0.485 ± 0.12
same,promoter activity interaction Z-score,[4]; [11],0.498 ± 0.63
same,promoter activity interaction Z-score,[4]; [12],-0.538 ± 0.33
same,promoter activity interaction Z-score,[4]; [13],0.43 ± 0.48
same,promoter activity interaction Z-score,[4]; [14],0.92 ± 0.71
same,promoter activity interaction Z-score,[4]; [15],0.203 ± 0.35
same,promoter activity interaction Z-score,[4]; [16],-0.751 ± 0.39
same,promoter activity interaction Z-score,[4]; [17],-0.414 ± 0.39
same,promoter activity interaction Z-score,[4]; [18],-0.49 ± 0.65
same,promoter activity interaction Z-score,[4]; [19],-0.5 ± 0.67
same,promoter activity interaction Z-score,[4]; [20],-0.516 ± 0.52
same,promoter activity interaction Z-score,[4]; [21],0.0436 ± 0.35
same,promoter activity interaction Z-score,[4]; [22],0.0977 ± 1
same,promoter activity interaction Z-score,[4]; [23],0.625 ± 1.1
same,promoter activity interaction Z-score,[5]; [8],-0.222 ± 0.014
same,promoter activity interaction Z-score,[5]; [9],-0.199 ± 0.69
same,promoter activity interaction Z-score,[5]; [10],-0.314 ± 0.28
same,promoter activity interaction Z-score,[5]; [11],-0.201 ± 0.76
same,promoter activity interaction Z-score,[5]; [12],-0.158 ± 0.15
same,promoter activity interaction Z-score,[5]; [13],0.308 ± 0.07
same,promoter activity interaction Z-score,[5]; [14],0.333 ± 0.35
same,promoter activity interaction Z-score,[5]; [15],0.11 ± 0.31
same,promoter activity interaction Z-score,[5]; [16],-0.0528 ± 0.63
same,promoter activity interaction Z-score,[5]; [17],-0.845 ± 0.11
same,promoter activity interaction Z-score,[5]; [18],-0.29 ± 0.49
same,promoter activity interaction Z-score,[5]; [19],-0.381 ± 0.64
same,promoter activity interaction Z-score,[5]; [20],-0.356 ± 0.24
same,promoter activity interaction Z-score,[5]; [21],0.439 ± 0.5
same,promoter activity interaction Z-score,[5]; [22],-0.252 ± 0.99
same,promoter activity interaction Z-score,[5]; [23],0.0401 ± 0.42
same,promoter activity interaction Z-score,[6]; [8],0.0858 ± 0.3
same,promoter activity interaction Z-score,[6]; [9],0.563 ± 0.097
same,promoter activity interaction Z-score,[6]; [10],0.674 ± 0.079
same,promoter activity interaction Z-score,[6]; [11],0.458 ± 0.71
same,promoter activity interaction Z-score,[6]; [12],-0.0504 ± 0.074
same,promoter activity interaction Z-score,[6]; [13],0.547 ± 0.088
same,promoter activity interaction Z-score,[6]; [14],0.688 ± 0.15
same,promoter activity interaction Z-score,[6]; [15],0.377 ± 0.54
same,promoter activity interaction Z-score,[6]; [16],0.102 ± 0.028
same,promoter activity interaction Z-score,[6]; [17],0.199 ± 0.076
same,promoter activity interaction Z-score,[6]; [18],0.581 ± 0.14
same,promoter activity interaction Z-score,[6]; [19],0.29 ± 0.88
same,promoter activity interaction Z-score,[6]; [20],-0.173 ± 0.12
same,promoter activity interaction Z-score,[6]; [21],0.349 ± 0.045
same,promoter activity interaction Z-score,[6]; [22],0.403 ± 0.16
same,promoter activity interaction Z-score,[6]; [23],0.259 ± 0.95
same,promoter activity interaction Z-score,[7]; [8],-0.487 ± 1.9
same,promoter activity interaction Z-score,[7]; [9],-1.05 ± 0.26
same,promoter activity interaction Z-score,[7]; [10],1.71 ± 2
same,promoter activity interaction Z-score,[7]; [11],-0.0483 ± 0.2
same,promoter activity interaction Z-score,[7]; [12],-0.154 ± 1.3
same,promoter activity interaction Z-score,[7]; [13],-0.0748 ± 0.1
same,promoter activity interaction Z-score,[7]; [14],0.149 ± 0.17
same,promoter activity interaction Z-score,[7]; [15],0.687 ± 1.6
same,promoter activity interaction Z-score,[7]; [16],-0.119 ± 0.018
same,promoter activity interaction Z-score,[7]; [17],-0.241 ± 0.77
same,promoter activity interaction Z-score,[7]; [18],1.64 ± 0.41
same,promoter activity interaction Z-score,[7]; [19],-0.423 ± 0.15
same,promoter activity interaction Z-score,[7]; [20],0.606 ± 0.32
same,promoter activity interaction Z-score,[7]; [21],0.0837 ± 0.18
same,promoter activity interaction Z-score,[7]; [22],0.207 ± 0.77
same,promoter activity interaction Z-score,[7]; [23],1.76 ± 0.4

# From the supplement of paper PMC12282887
